Assay results as given in ChEMBL document CHEMBL2218924, “A broad activity screen in support of a chemogenomic map for kinase signalling research and drug discovery” (Biochem J, 2013).

What was measured:
[1] = target: Death-associated protein kinase 1 (Homo sapiens) (UniProt P53355); details: at 10 µM
[2] = target: T1, Serine/threonine-protein kinase DCLK2 (Homo sapiens) (UniProt Q8N568); details: at 1 µM
T1 sequence (whole entry): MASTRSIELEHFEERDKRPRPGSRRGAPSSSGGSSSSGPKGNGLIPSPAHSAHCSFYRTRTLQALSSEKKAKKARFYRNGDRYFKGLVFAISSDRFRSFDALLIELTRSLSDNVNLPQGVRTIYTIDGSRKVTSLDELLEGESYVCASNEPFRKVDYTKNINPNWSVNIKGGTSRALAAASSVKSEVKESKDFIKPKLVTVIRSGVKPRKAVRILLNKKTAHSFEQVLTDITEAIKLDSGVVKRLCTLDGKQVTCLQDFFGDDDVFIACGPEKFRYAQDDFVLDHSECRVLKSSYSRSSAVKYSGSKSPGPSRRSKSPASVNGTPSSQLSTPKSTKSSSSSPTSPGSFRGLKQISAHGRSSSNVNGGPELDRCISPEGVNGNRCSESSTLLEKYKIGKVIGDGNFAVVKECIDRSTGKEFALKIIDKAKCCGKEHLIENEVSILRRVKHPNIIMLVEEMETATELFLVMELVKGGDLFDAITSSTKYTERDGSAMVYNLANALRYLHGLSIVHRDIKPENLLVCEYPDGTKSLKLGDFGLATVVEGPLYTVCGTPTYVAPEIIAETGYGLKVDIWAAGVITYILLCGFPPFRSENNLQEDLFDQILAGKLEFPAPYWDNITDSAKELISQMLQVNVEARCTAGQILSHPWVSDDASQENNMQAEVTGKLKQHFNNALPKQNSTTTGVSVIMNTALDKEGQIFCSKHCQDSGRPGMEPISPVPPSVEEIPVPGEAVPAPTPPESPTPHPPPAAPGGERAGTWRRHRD

[3] = target: T1, Serine/threonine-protein kinase DCLK2 (Homo sapiens); details: at 10 µM
[4] = target: T2, Myotonin-protein kinase (Homo sapiens) (UniProt Q09013); details: at 1 µM
T2 sequence (whole entry): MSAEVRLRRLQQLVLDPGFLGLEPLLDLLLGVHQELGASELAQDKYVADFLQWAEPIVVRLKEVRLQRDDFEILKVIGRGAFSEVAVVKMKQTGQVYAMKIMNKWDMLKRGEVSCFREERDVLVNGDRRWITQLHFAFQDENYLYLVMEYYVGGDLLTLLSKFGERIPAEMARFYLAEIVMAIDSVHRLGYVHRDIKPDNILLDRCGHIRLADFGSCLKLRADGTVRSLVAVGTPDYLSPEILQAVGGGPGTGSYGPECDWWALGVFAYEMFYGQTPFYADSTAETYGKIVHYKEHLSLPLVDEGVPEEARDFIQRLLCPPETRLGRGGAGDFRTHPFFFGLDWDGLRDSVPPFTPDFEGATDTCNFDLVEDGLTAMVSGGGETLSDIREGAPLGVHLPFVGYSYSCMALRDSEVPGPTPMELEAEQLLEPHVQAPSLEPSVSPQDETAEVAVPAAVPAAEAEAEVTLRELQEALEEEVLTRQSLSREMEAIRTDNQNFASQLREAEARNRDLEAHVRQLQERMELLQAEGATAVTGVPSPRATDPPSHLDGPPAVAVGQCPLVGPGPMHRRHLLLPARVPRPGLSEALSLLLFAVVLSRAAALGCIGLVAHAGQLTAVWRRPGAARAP

[5] = target: T2, Myotonin-protein kinase (Homo sapiens); details: at 10 µM
[6] = target: T3, Serine/threonine-protein kinase 17A (Homo sapiens) (UniProt Q9UEE5); details: at 1 µM
T3 sequence (whole entry): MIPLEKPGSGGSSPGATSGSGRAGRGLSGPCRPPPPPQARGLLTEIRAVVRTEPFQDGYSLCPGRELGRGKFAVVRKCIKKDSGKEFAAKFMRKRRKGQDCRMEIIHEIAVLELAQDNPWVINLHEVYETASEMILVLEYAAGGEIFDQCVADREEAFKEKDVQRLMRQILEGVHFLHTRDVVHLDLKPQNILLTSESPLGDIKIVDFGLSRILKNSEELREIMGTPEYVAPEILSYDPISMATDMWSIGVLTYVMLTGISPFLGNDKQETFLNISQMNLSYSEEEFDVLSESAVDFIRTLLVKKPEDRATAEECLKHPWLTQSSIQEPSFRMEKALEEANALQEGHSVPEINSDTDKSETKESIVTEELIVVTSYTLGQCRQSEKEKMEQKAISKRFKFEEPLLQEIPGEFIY

[7] = target: T4, Dual specificity tyrosine-phosphorylation-regulated kinase 2 (Homo sapiens) (UniProt Q92630); details: at 10 µM
T4 sequence (whole entry): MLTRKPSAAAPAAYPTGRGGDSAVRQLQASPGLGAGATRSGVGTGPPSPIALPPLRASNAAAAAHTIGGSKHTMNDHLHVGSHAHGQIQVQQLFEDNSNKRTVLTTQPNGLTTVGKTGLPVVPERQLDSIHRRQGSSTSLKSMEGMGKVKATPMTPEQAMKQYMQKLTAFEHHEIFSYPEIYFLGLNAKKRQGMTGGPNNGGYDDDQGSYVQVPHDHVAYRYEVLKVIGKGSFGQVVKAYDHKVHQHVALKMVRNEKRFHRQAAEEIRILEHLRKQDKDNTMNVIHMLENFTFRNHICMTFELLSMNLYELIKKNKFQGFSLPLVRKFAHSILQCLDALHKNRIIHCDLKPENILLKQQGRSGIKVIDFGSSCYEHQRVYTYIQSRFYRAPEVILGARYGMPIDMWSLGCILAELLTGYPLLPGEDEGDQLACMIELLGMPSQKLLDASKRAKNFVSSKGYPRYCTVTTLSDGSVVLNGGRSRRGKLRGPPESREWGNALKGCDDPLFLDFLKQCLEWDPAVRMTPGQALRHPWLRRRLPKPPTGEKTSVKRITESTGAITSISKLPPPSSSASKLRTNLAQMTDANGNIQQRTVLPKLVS

[8] = target: T5, Ephrin type-A receptor 1 (Homo sapiens) (UniProt P21709); details: at 1 µM
T5 sequence (whole entry): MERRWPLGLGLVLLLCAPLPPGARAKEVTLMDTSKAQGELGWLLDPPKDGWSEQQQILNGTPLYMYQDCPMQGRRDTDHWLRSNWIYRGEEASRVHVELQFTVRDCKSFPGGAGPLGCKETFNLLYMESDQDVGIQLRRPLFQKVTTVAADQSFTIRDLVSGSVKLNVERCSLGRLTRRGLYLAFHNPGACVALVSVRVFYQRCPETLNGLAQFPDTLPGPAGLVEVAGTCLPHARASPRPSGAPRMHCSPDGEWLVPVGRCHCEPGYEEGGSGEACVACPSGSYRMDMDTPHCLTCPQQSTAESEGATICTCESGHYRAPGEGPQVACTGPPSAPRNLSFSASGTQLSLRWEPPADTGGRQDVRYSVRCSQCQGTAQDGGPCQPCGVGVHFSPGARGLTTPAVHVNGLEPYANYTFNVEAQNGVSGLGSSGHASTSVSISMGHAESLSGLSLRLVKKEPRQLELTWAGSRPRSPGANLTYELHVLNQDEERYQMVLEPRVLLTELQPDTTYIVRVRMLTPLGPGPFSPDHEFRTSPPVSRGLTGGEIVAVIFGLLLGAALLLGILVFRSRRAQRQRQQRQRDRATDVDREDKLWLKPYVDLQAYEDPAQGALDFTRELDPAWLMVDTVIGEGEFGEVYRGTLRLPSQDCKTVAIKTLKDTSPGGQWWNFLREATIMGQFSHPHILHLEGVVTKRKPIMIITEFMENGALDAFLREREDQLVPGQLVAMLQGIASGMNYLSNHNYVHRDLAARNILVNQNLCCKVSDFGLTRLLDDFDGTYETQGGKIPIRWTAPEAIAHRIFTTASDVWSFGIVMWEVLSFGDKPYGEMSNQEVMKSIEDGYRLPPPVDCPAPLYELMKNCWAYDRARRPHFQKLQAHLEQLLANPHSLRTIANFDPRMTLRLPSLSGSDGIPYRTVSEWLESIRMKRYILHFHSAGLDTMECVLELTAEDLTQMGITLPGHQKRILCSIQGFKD

[9] = target: T5, Ephrin type-A receptor 1 (Homo sapiens); details: at 10 µM
[10] = target: Ephrin type-A receptor 2 (Homo sapiens) (UniProt P29317); details: at 1 µM
[11] = target: T6, Ephrin type-A receptor 3 (Homo sapiens) (UniProt P29320); details: at 1 µM
T6 sequence (whole entry): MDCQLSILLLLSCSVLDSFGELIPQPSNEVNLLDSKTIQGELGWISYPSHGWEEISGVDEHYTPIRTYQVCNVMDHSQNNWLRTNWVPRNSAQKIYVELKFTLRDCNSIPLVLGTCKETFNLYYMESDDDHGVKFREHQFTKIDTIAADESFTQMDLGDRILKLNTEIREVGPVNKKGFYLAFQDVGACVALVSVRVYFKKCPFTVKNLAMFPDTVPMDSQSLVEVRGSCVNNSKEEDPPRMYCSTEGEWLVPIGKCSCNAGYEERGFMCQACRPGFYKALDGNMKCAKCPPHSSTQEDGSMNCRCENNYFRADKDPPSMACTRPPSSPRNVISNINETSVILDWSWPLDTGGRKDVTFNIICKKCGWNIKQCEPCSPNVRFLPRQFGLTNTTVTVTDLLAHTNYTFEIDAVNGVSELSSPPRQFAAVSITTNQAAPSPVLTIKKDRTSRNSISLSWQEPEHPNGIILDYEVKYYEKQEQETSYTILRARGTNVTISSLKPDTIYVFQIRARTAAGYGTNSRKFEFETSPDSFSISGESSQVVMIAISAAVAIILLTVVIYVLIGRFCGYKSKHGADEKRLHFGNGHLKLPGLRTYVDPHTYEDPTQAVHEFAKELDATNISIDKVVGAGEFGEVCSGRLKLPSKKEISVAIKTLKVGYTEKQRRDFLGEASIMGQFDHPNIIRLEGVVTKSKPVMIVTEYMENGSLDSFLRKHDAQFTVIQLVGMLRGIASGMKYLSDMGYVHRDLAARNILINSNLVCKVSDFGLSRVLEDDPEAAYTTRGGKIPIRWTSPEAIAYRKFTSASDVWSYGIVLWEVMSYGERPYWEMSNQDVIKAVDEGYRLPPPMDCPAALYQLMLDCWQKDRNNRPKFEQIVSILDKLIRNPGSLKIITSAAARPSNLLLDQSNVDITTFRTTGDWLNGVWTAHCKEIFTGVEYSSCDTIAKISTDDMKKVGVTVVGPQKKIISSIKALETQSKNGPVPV

Death-associated protein kinase 1 (Homo sapiens), sequence (P53355 whole entry, looked up): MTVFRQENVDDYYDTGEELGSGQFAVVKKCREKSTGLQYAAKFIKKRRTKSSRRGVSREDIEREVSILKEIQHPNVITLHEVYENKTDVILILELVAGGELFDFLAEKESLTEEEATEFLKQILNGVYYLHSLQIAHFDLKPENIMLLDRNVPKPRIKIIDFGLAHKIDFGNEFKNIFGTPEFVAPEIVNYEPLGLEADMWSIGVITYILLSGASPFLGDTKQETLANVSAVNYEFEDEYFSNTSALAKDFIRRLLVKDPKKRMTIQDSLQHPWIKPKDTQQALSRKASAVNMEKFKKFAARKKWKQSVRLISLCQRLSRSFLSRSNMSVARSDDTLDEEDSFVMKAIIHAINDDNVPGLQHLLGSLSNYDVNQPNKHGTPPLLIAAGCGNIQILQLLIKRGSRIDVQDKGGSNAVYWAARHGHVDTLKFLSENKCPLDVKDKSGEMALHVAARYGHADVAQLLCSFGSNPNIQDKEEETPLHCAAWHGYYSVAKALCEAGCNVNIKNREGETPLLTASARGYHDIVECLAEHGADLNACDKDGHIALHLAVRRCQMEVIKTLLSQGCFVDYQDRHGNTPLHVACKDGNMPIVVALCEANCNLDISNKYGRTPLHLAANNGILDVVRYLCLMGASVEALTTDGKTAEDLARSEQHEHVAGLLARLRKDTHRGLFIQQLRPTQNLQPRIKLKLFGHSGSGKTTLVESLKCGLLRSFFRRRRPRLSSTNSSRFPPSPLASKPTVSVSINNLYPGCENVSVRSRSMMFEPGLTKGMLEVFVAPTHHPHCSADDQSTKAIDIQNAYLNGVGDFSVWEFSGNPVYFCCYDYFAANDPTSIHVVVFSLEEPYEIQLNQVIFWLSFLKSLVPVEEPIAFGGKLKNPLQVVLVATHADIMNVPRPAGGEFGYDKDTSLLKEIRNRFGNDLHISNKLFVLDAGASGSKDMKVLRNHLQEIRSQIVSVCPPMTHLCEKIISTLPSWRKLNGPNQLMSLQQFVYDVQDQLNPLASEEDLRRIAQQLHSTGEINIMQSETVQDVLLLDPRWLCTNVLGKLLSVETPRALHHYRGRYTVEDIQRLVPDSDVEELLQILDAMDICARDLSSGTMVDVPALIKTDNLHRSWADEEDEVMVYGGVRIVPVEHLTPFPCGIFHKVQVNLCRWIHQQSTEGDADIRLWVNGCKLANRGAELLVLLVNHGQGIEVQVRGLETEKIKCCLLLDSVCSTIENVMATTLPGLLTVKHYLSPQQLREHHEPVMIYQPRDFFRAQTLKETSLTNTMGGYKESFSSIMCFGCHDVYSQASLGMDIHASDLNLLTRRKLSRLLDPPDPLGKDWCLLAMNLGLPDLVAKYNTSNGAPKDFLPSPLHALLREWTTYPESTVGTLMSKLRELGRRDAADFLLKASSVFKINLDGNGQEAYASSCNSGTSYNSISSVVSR
Ephrin type-A receptor 2 (Homo sapiens), sequence (P29317 whole entry): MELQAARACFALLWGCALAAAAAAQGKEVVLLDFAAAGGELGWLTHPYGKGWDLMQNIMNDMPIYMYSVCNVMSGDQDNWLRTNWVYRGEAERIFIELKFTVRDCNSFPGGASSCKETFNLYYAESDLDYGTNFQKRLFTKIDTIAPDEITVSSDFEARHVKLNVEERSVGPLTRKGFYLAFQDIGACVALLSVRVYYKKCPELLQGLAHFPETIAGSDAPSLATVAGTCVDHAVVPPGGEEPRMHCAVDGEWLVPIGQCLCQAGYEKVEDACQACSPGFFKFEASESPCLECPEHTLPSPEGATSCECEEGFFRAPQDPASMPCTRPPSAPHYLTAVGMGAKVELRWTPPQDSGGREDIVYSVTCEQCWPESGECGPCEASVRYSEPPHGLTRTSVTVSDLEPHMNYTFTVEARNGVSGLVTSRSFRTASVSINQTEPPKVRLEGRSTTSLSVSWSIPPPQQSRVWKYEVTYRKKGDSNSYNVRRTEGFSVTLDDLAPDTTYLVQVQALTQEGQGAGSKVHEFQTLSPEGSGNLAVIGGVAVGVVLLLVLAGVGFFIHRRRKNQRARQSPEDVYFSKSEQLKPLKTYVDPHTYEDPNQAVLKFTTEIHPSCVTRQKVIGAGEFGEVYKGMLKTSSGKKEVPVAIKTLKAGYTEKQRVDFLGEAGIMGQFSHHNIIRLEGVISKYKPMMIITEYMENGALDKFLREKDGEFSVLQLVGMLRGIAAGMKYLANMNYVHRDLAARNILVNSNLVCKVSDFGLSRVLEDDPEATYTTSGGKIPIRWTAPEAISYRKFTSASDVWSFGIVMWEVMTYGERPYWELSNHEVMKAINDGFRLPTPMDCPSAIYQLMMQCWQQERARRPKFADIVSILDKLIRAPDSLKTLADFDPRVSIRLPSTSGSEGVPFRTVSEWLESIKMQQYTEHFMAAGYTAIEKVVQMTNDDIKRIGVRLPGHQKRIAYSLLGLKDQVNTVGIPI

Compound: CN(C)S(=O)(=O)c1ccc2c(c1)/C(=C/c1cc3c([nH]1)CCCC3)C(=O)N2
- residual activity [1]: 99%
- residual activity [2]: 55%
- residual activity [3]: 55%
- residual activity [4]: 113%
- residual activity [5]: 92%
- residual activity [6]: 70%
- residual activity [7]: 91%
- residual activity [8]: 96%
- residual activity [9]: 96%
- residual activity [10]: 89%
- residual activity [11]: 91%
